Where a name gives a salt, the structure may show the parent alone. ± gives the standard deviation of the averaged measurements.
Test system: E. coli TESEC Mtb Alr
Assay: growth (OD600 after 10 h); higher = more growth (less inhibition)
Settings: compound 0.1 mM
Experimental: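 TESEC Mtb Alr E. coli, or the Alr+ wild-type control, in 384-well plates with Prestwick library compounds at 0.1 mM and 1% DMSO, across arabinose induction levels of 1E3 to 1E7 nM. Growth is read as OD600 after 10 h at 37 °C in triplicate biological replicates.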

[1] = arabinose 1000 nM, raw OD600 reference: median of DMSO wells 0.294, cell-free background 0.041
[2] = arabinose 10000 nM, raw OD600 reference: median of DMSO wells 0.264, cell-free background 0.041
[3] = arabinose 100000 nM, raw OD600 reference: median of DMSO wells 0.201, cell-free background 0.041
[4] = arabinose 1000000 nM, raw OD600 reference: median of DMSO wells 0.193, cell-free background 0.041
[5] = arabinose 10000000 nM, raw OD600 reference: median of DMSO wells 0.146, cell-free background 0.041

Row | Compound | growth [1] | growth [2] | growth [3] | growth [4] | growth [5]
1 | CC(C)c1c(C(=O)Nc2ccccc2)c(-c2ccccc2)c(-c2ccc(F)cc2)n1CC[C@@H](O)C[C@@H](O)CC(=O)O [Atorvastatin] | 0.177 ± 0.0077 | 0.108 ± 0.0075 | 0.168 ± 0.0033 | 0.0909 ± 0.0015 | 0.136 ± 0.0052
2 | NC(=O)c1cnccn1 [Pyrazinamide] | 0.284 ± 0.01 | 0.267 ± 0.0063 | 0.208 ± 0.03 | 0.185 ± 0.007 | 0.14 ± 0.0018
3 | OCCOCCN1CCN(C(c2ccccc2)c2ccc(Cl)cc2)CC1 (stereo not given) [Hydroxyzine dihydrochloride] | 0.202 ± 0.0073 | 0.243 ± 0.004 | 0.171 ± 0.0032 | 0.11 ± 0.0035 | 0.1214 ± 0.0011
4 | CN(C)CCCN1c2ccccc2Sc2ccc(Cl)cc21 [Chlorpromazine hydrochloride] | 0.054 ± 0.0094 | 0.04817 ± 5.8e-05 | 0.0531 ± 0.008 | 0.0443 ± 0.00046 | 0.0452 ± 0.00035
5 | CCOC(=O)[C@H](CCc1ccccc1)N[C@@H](C)C(=O)N1[C@H](C(=O)O)C[C@@H]2CCC[C@@H]21 [Ramipril] | 0.292 ± 0.004 | 0.288 ± 0.01 | 0.19 ± 0.011 | 0.217 ± 0.004 | 0.14 ± 0.0088
6 | N[C@H]1CONC1=O [(S)-(-)-Cycloserine] | 0.0382 ± 0.001 | 0.0389 ± 0.0016 | 0.217 ± 0.0065 | 0.188 ± 0.012 | 0.108 ± 0.0032
7 | C#C[C@]1(O)CC[C@H]2[C@@H]3CCC4=C(CCC(=O)C4)[C@H]3CC[C@@]21C [Norethynodrel] | 0.142 ± 0.0092 | 0.107 ± 0.0051 | 0.157 ± 0.0071 | 0.0575 ± 0.0014 | 0.089 ± 0.0065
8 | Cc1c(NC(C)C)c(=O)n(-c2ccccc2)n1C [Isopyrin hydrochloride] | 0.304 ± 0.017 | 0.265 ± 0.004 | 0.229 ± 0.0067 | 0.211 ± 0.0094 | 0.141 ± 0.0042
